Test results as given in PubChem BioAssay (Tox21).
Records with an inconclusive call do not appear. Unmarked numbers belong to inactive results. The call rests on the fitted dose curve; in most records, active means well fitted cell-killing curve with a large enough effect in the repeat runs; inconclusive means weak or mixed curves; inactive means flat fitted curve, though single readings scatter.

Assay: qHTS assay to identify small molecule antagonists of the estrogen related receptor (ERR) signaling pathway - cell viability counter screen (AID 1224818)
Conditions: ERR reporter cell line viability counter screen; series mostly up to 46.1 µM; viability change, negative = cytotoxic: at the top concentration
Excerpt: National Center for Advancing Translational Sciences [NCATS]
NIH Chemical Genomics Center [NCGC]
U.S. Environmental Protection Agency [EPA]
National Institutes of Environmental Health Sciences [NIEHS]
National Toxicology Program [NTP]
U.S. Food and Drug Administration [FDA]
Estrogen related receptors (ERRs), the first orphan nuclear receptors discovered, play an important role in the control of cellular energy metabolism. ERRs are required for high-energy production in response to the environmental challenges. ERR-alpha was also identified as an adverse marker for breast cancer progression; ERR-alpha-positive tumors have a poor prognosis. To screen and to identify environmental compounds that perturb the ERR signaling pathways could provide valuable information for potential therapeutic or preventive measures in the treatment of metabolic disease. To differentiate true ERR antagonists or agonist from cytotoxic substances, the assay is multiplexed with cell viability assay.
Tox21 Assay Protocol Summary:
The ERR cells were dispensed at 2,000 cells/5 ul/well in 1536-well white plates using a Multidrop dispenser. After the assay plates were incubated at a 37 C/5% CO2 incubator for 6 hours, 23 nL of compounds dissolved in DMSO, positive and negative controls or DMSO only was transferred to the assay plate by a pin tool. The plates were incubated at 37 C for 17.5 hours. 1 ul/well of CellTiter-Fluor reagent was added into the assay plates using a Flying Reagent Dispenser. After 30 min incubation at 37 C/5% CO2, the fluorescence intensity in the plates was measured using a ViewLux plate reader.
On the % scale 0 is the no-effect control and ±100 the full control effect.

Question: For `N[C@@H](COP(=O)(O)O)C(=O)O`, which “viability change, negative = cytotoxic” value is on record?
Answer: 8.75%

Question: For `CCN(CC)CC(=O)Nc1c(C)cccc1C`, which “viability change, negative = cytotoxic” value is on record?
Answer: -5.04%

Question: With `O=C(NCCN1CCOCC1)c1ccc(Cl)cc1` as the compound, how does the “viability change, negative = cytotoxic” value read?
Answer: 7.22%

Question: For `CC(C)NCC(O)COc1ccc(COCCOC(C)C)cc1` (centres undefined), which “viability change, negative = cytotoxic” value is on record?
Answer: 2.58%

Question: For `FC(F)(F)c1ccccc1-n1ccnc1`, which “viability change, negative = cytotoxic” value is on record?
Answer: 2.22%

Question: For `CNS(=O)(=O)CCc1ccc2[nH]cc(C3CCN(C)CC3)c2c1`, which “viability change, negative = cytotoxic” value is on record?
Answer: 11.7%

Question: With `NCCS` as the compound, how does the “viability change, negative = cytotoxic” value read?
Answer: -2.85%

Question: For `NC(CO)C(=O)NNCc1ccc(O)c(O)c1O` (centres undefined), which “viability change, negative = cytotoxic” value is on record?
Answer: 4.95%

Question: For `CC(=O)CCCCn1c(=O)c2c(ncn2C)n(C)c1=O`, which “viability change, negative = cytotoxic” value is on record?
Answer: 5.97%

Question: Which “viability change, negative = cytotoxic” value does the source give for `O=C(CCNNC(=O)c1ccncc1)NCc1ccccc1` here?
Answer: -1.57%

Question: Which “viability change, negative = cytotoxic” value does the source give for `Cc1cccc(C)c1OCC(C)N` (centres undefined) here?
Answer: -2.88%

Question: For `COc1ccc(C2CNC(=O)C2)cc1OC1CCCC1` (centres undefined), which “viability change, negative = cytotoxic” value is on record?
Answer: 8.98%

Question: For `Cc1cc(C(C)(C)C)c(O)c(C)c1CC1=NCCN1`, which “viability change, negative = cytotoxic” value is on record?
Answer: 4.34%

Question: With `CCN1CCc2nc(N)oc2CC1` as the compound, how does the “viability change, negative = cytotoxic” value read?
Answer: 18.2%

Question: With `CCOC(=O)c1ncn2c1CN(C)C(=O)c1cc(F)ccc1-2` as the compound, how does the “viability change, negative = cytotoxic” value read?
Answer: 12.5%

Question: With `Nc1nnc(-c2cccc(Cl)c2Cl)c(N)n1` as the compound, how does the “viability change, negative = cytotoxic” value read?
Answer: -0.937%

Question: For `CC(C)NCC(O)COc1cccc2[nH]ccc12` (centres undefined), which “viability change, negative = cytotoxic” value is on record?
Answer: 2.07%

Question: For `CN(CCOc1ccc(NS(C)(=O)=O)cc1)CCc1ccc(NS(C)(=O)=O)cc1`, which “viability change, negative = cytotoxic” value is on record?
Answer: 6.71%

Question: With `C[C@@H](O)[C@H]1C(=O)N2C(C(=O)O)=C(SCCN=CN)C[C@H]12` as the compound, how does the “viability change, negative = cytotoxic” value read?
Answer: -1.84%

Question: With `CN1CCN(CC(=O)N2c3ccccc3C(=O)Nc3cccnc32)CC1` as the compound, how does the “viability change, negative = cytotoxic” value read?
Answer: 11.8%

Question: For `COCCOC(=O)C1=C(C)NC(C)=C(C(=O)OC(C)C)C1c1cccc([N+](=O)[O-])c1` (centres undefined), which “viability change, negative = cytotoxic” value is on record?
Answer: -12.1%

Question: Which “viability change, negative = cytotoxic” value does the source give for `CCCN1C[C@H](CSC)C[C@@H]2c3cccc4[nH]cc(c34)C[C@H]21` here?
Answer: -0.649%

Question: With `COC(=O)[C@@H]1[C@H]2C[C@H]3c4[nH]c5ccccc5c4CCN3C[C@@H]2CC[C@@H]1O` as the compound, how does the “viability change, negative = cytotoxic” value read?
Answer: -6.84%

Question: Which “viability change, negative = cytotoxic” value does the source give for `CCCCNc1ccc(C(=O)OCCN(C)C)cc1` here?
Answer: 5.06%
